Measured values: PubChem BioAssay AID1645838 (ICCB-Longwood Screening Facility, Harvard Medical School, 2021)
Several values for one entry are separate records, joined by “and”; a condition that tells them apart may be missing. Equal entries are not always repeated. The campaign covered roughly 2,000 compounds. About 100 (5%) were called active. Rule as the data show it: active = z-score above about 2; inactive = the rest. The list comes from a sample in which actives are over-represented; it also holds similar structures and randomly drawn compounds. The source holds several records for some structures; these can differ, active in one and inactive in another.

Assay: supercomplex reporter luminescence per Hoechst cell count – Hoechst nuclei count (AID 1645838);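 also: control cybrid cells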;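 as to z-score: higher means more mitochondrial supercomplex formation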
Settings: Cells, luminescence/Hoechst cell count ratio; for z-score: stronger effect = higher value; for cell count: measured here: cell number, Hoechst nuclei count
[1] = library stock concentration (final well concentration not given) 80 uM
[2] = library stock concentration (final well concentration not given) 400 uM
[3] = library stock concentration (final well concentration not given) 2 mM
[4] = library stock concentration (final well concentration not given) 10 mM
[5] = library stock concentration (final well concentration not given) 46 uM
[6] = library stock concentration (final well concentration not given) 278 uM
[7] = library stock concentration (final well concentration not given) 1.67 mM

In the case of `CCOc1ccc(-n2c(C(C)N(Cc3cccnc3)C(=O)Cc3ccc(OC(F)(F)F)cc3)nc3ncccc3c2=O)cc1` (stereo unspecified), the z-score [1] is reported as 0.00539 (inactive), the z-score [2] is reported as 0.51 (inactive) and the z-score [3] is reported as -0.332 (inactive). The z-score [4] was -0.306 (inactive), the cell count [1] was 4950 and the cell count [2] was 4820. The cell count [3] was 4910 and the cell count [4] was 4660.
With `CCOc1ccc(-n2c(C(C)N(Cc3cccnc3)C(=O)Cc3ccc(F)c(C(F)(F)F)c3)nc3ncccc3c2=O)cc1` (stereo unspecified) the z-score [1] was -0.219 (inactive), the z-score [2] was -0.0969 (inactive) and the z-score [3] was 0.0541 (inactive). The z-score [4] was -0.0286 (inactive), the cell count [1] was 5590 and the cell count [2] was 5490. It also gave a cell count [3] of 5970 and a cell count [4] of 4780.
For `CCCCCCCCCCCCCCCCC/C=C/C(=O)O`, the z-score was 0.212 (inactive) and the cell count was 4980.
With `Cc1nc(Nc2ncc(C(=O)Nc3c(C)cccc3Cl)s2)cc(N2CCN(CCO)CC2)n1` the outcome (library stock 10 mM) was “inactive; censored for cell count”, the z-score [5] was -0.0819 (inactive) and the z-score [1] was 3.96 (active). The z-score [6] was 0.412 (inactive), the z-score [2] was 5.15 (active) and the z-score [7] was 3.64 (active). For the same molecule, the z-score [3] was 6.64 (active), the z-score [4] was 3.97 (active) and the cell count [5] was 4850. It also gave a cell count [1] of 2250, a cell count [6] of 4290 and a cell count [2] of 1990. It also gave a cell count [7] of 2120, a cell count [3] of 1770 and a cell count [4] of 1700.
In the case of `CCCCC[C@@H](O)/C=C/[C@H]1[C@H](C/C=C\CCCC(=O)O)C(=O)C[C@@H]1O`, the z-score is reported as -0.0856 (inactive) and the cell count is reported as 5040.
With `CCC(=O)NCC1CC1c1cccc2c1CCO2` (stereo unspecified) the z-score [5] was 0.0958 (inactive), the z-score [6] was 0.113 (inactive) and the z-score [7] was -0.0496 (inactive). The z-score [4] was -0.0795 (inactive), the cell count [5] was 6660 and the cell count [6] was 6440. For the same molecule, the cell count [7] was 7030 and the cell count [4] was 7060.
In the case of `O=c1cc(N2CCOCC2)oc2c(-c3ccccc3)cccc12`, the z-score is reported as 0.00801 (inactive) and the cell count is reported as 5270.
With `O=c1cc(N2CCOCC2)oc2c(-c3cccc4c3sc3ccccc34)cccc12` the z-score [1] was -0.493 (inactive) and 0.0213 (inactive), the z-score [2] was -0.14 (inactive) and 0.291 (inactive) and the z-score [3] was 1.89 (inactive) and 3.23 (active). For the same molecule, the z-score [4] was 0.374 (inactive) and 11.4 (active), the cell count [1] was 4940 and 6230 and the cell count [2] was 4400 and 5530. For the same molecule, the cell count [3] was 3070 and 3850 and the cell count [4] was 4020 and 1970.
With `O=c1cc(N2CCOCC2)oc2c1ccc1ccccc12` the z-score [5] was -0.263 (inactive), the z-score [6] was 0.075 (inactive) and the z-score [7] was 0.0237 (inactive). For the same molecule, the z-score [4] was -0.121 (inactive), the cell count [5] was 6320 and the cell count [6] was 6310. It also gave a cell count [7] of 6270 and a cell count [4] of 6380.
For `C[C@@H](O)CCC[C@@H](O)/C=C/[C@@H]1[C@@H](CCCCCCC(=O)O)[C@@H](O)C[C@H]1O`, the z-score was -0.0165 (inactive) and the cell count was 5060.
In the case of `NC(=O)c1ccc2nc(-c3ccc(Oc4ccc(Cl)cc4)cc3)[nH]c2c1`, the z-score [1] is reported as 0.235 (inactive), the z-score [2] is reported as 0.636 (inactive) and the z-score [3] is reported as 0.25 (inactive). For the same molecule, the z-score [4] was 2.04 (active), the cell count [1] was 4680 and the cell count [2] was 4440. For the same molecule, the cell count [3] was 4560 and the cell count [4] was 3840.
For `NC(=O)c1ccc(-c2nc(-c3ccc4c(c3)OCCO4)c(-c3ccccn3)[nH]2)cc1`, the z-score was 0.107 (inactive) and the cell count was 5540.
With `NC(=O)c1ccc(-c2nc(-c3ccc4c(c3)OCO4)c(-c3ccccn3)[nH]2)cc1` the z-score was -0.0341 (inactive) and the cell count was 5380.
In the case of `CCCCCCCCCCCSCC(=O)O`, the z-score is reported as -0.636 (inactive) and the cell count is reported as 5540.
In the case of `CCCCCC(=O)/C=C/C=O`, the z-score is reported as 3.38 (active) and the cell count is reported as 4570.
In the case of `CCCCCC(O)/C=C/C=O` (stereo unspecified), the z-score is reported as -0.635 (inactive) and the cell count is reported as 5350.
With `CCCCCCCCCCCCCCCC(=O)NC(C)C` the z-score was -0.641 (inactive) and the cell count was 5670.
For `CCCCCC/C=C\CCCCCCCC(=O)OCC`, the z-score was -0.872 (inactive) and the cell count was 5340.
For `Cc1ccc(C)c(-n2sc3cc(F)ccc3c2=O)c1`, the z-score [5] was -0.174 (inactive), the z-score [6] was -0.302 (inactive) and the z-score [7] was -1.02 (inactive). The z-score [4] was 1.44 (inactive), the cell count [5] was 7370 and the cell count [6] was 6230. The cell count [7] was 7150 and the cell count [4] was 2660.
With `CS(=O)(=O)N1CCc2c(-c3cnc(N)nc3)nc(N3CCOCC3)nc21` the outcome (library stock 10 mM) was “inactive; censored for cell count”, the z-score [1] was -0.156 (inactive) and the z-score [2] was 0.294 (inactive). The z-score [3] was 1.97 (active), the cell count [1] was 5660 and the cell count [2] was 4440. It also gave a cell count [3] of 2590.
For `CC1=C(C(=O)Nc2ccccc2C)C(c2cccc([N+](=O)[O-])c2)C2=C(CCCC2=O)N1` (stereo unspecified), the z-score [1] was 0.502 (inactive), the z-score [2] was 0.355 (inactive) and the z-score [3] was -0.0592 (inactive). For the same molecule, the z-score [4] was 0.0886 (inactive), the cell count [1] was 4870 and the cell count [2] was 4830. The cell count [3] was 4490 and the cell count [4] was 4680.
With `CCCCCCCCCCCCCCCCC/C=C\C(=O)O` the z-score was 0.0429 (inactive) and the cell count was 4620.
In the case of `CCCCCCCC/C=C\CCCCCCCC(=O)NCC`, the z-score is reported as 0.358 (inactive) and the cell count is reported as 5660.
In the case of `CCCCCCCC(=O)OC[C@H](CO)OC(=O)CCCCCCC`, the z-score is reported as -0.0675 (inactive) and the cell count is reported as 5320.
In the case of `CCCCCc1ccc(C=CC(=O)Nc2ccccc2C(=O)O)cc1`, the z-score [5] is reported as 0.0102 (inactive), the z-score [6] is reported as -0.157 (inactive) and the z-score [7] is reported as -0.383 (inactive). For the same molecule, the z-score [4] was -0.45 (inactive), the cell count [5] was 6840 and the cell count [6] was 6660. For the same molecule, the cell count [7] was 6860 and the cell count [4] was 6620.
With `CCCCN(Cc1ccc(C(=O)NO)cc1)C(=O)Nc1ccccc1` the z-score [1] was -0.413 (inactive), the z-score [2] was -0.344 (inactive) and the z-score [3] was 0.545 (inactive). The z-score [4] was 1.99 (active), the cell count [1] was 5840 and the cell count [2] was 5790. It also gave a cell count [3] of 4990 and a cell count [4] of 3280.
With `CC(C)[C@H](C(=O)Nc1ccc(C(=O)NO)cc1)c1ccccc1` the outcome was “inactive; censored for cell count”.
